STK33 kin inh: human STK33 kinase inhibition; Q9BYT3; ADP-Glo luminescence, MBP substrate; inhibition, % at 12.5 µM; hit rate 0.44% among 27,000; AID 2322; in the data active = inhibition above about 20%
ID4 binder: binders of human ID4 protein; hit rate 1.2% among 31,000; P47928; small molecule microarray, Flag-ID4 binding, fluorescence F/B; calls only; call rule not given here;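 note: a binder raises fluorescence above local background on the spot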
Target sequence (P47928 whole entry, looked up): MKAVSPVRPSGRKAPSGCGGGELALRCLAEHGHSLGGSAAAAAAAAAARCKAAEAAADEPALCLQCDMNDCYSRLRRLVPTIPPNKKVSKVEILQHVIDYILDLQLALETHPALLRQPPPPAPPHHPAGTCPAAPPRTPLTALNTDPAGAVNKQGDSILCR
* marks the source's active call; other numbers are inactive results; i = inactive; nt = no result shown; + = active, no number. Sampled rows, rich in hits. Any-hit rate of the full collection: about 1.1%.

SMILES | STK33 kin inh | ID4 binder
O=C1NCc2c1c1c3ccccc3[nH]c1c1[nH]c3ccccc3c21 | 64.0* | nt
C[C@@H]1CN([C@H](C)CO)C(=O)c2cccc(NC(=O)c3nc4ccccc4s3)c2O[C@H]1CN(C)C(=O)Nc1cccc2ccccc12 | nt | +
COc1ccc(NC(=O)c2ccc(OC(C)C(=O)Nc3ccccc3C(F)(F)F)cc2)cc1Cl (stereo unspecified) | -0.2 | i
COC(=O)c1ccc(C)c(NC(=O)CN(c2ccc(F)cc2)S(C)(=O)=O)c1 | -3.6 | i
CCc1ccc(-n2c(SCC(=O)Nc3cc(Cl)ccc3C)nnc2-c2ccncc2)cc1 | 1.3 | i
COc1ccccc1N(CC(=O)N1CCN(C)CC1)S(C)(=O)=O | 3.2 | i
Cc1noc(C)c1NC(=O)N(C)C[C@H]1Oc2ccc(NC(=O)Nc3ccc(F)cc3)cc2CC(=O)N([C@@H](C)CO)C[C@@H]1C | -3.4 | nt
C[C@H](CO)N1C[C@H](C)[C@@H](CN(C)C)Oc2ccc(NC(=O)Nc3ccc4c(c3)OCO4)cc2C1=O | nt | i
Cc1ccccc1-c1cc(C(=O)NCCCn2cc(Br)cn2)c2ccccc2n1 | -1.3 | i
CN(C(=S)SCc1ccccc1)c1ccccc1 | nt | i
O=C(O)c1ccc(NCCCO)c([N+](=O)[O-])c1 | 1.7 | i
Cc1ccc(S(=O)(=O)N2CCN(Cc3cccc(OCCO)c3)CC2)cc1 | -3.5 | +
CCc1cc2c(SCC(=O)N3CCc4ccccc43)ncnc2s1 | 3.2 | i
COC(=O)c1cc(OC)c(OC)cc1NC(=O)CN1CCCCC1 | -4.3 | i
O=C(CC1(O)C(=O)N(Cc2cccc3ccccc23)c2ccccc21)c1ccc(F)cc1 (stereo unspecified) | 2.3 | i
O=C1c2ccccc2S(=O)(=O)N1CCCCN1CCN(c2ncccn2)CC1 | nt | +
Cc1ccc2oc(-c3ccc(Cl)c(NC(=O)COc4ccc(Br)cc4)c3)nc2c1 | 0.2 | nt
CNC[C@@H]1Oc2ccc(NC(=O)Cc3cn(C)c4ccccc34)cc2CC(=O)N([C@@H](C)CO)C[C@H]1C | nt | +
C=C1C(=O)O[C@H]2[C@H]1[C@@H](OC(=O)/C(C)=C\C)C(OC(C)=O)/C(C(=O)OC)=C\CC[C@@]1(C)O[C@H]21 (stereo partly specified) | 2.3 | nt
C[C@@H]1CN([C@H](C)CO)C(=O)c2cc(NC(=O)CCCN(C)C)ccc2O[C@@H]1CN(C)C(=O)Nc1cccc2ccccc12 | nt | i
C[C@H](CO)N1C[C@H](C)[C@@H](CN(C)C(=O)Nc2ccc3c(c2)OCO3)Oc2ccc(NC(=O)Cc3ccccc3)cc2CC1=O | nt | +
COC(=O)c1cc(OC)c(OC)cc1NC(=S)N1CCC(C(N)=O)(N2CCCCC2)CC1 | 1.8 | +
NCCCCCCNC(=O)[C@H]1C[C@H]2C(=O)N[C@@H](Cc3ccccc3)C(=O)N2[C@H]1c1cccc(OCCO)c1 | -9.6 | +
CNC[C@@H]1Oc2ccc(NC(=O)Nc3ccc4c(c3)OCO4)cc2C(=O)N([C@H](C)CO)C[C@H]1C | nt | +
COc1cc(S(=O)(=O)NCc2ccco2)ccc1Br | 6.2 | i
SMILES | STK33 kin inh | ID4 binder
CC(=O)Nc1ccc(NC(=O)CSc2nnc(-c3ccncc3)n2-c2ccc(Cl)cc2)cc1 | 0.7 | i
Cc1ccc(CN(CC(N)=O)S(=O)(=O)c2ccc(Cl)cc2)cc1 | -9.0 | i
COc1ccc(-c2cnc3c(c2)C(=O)N([C@H](C)CO)C[C@@H](C)[C@H](CN(C)Cc2ccccn2)O3)cc1 | nt | +
CCCC(=O)N(CCc1c[nH]c2ccccc12)[C@@H]1CC(C(=O)NCCO)=C[C@H](Oc2c(I)cc(CO)cc2OC)[C@H]1O | nt | +
CCCN(C)C[C@@H]1Oc2ncc(-c3cccc(C(=O)N(C)C)c3)cc2C(=O)N([C@@H](C)CO)C[C@H]1C | nt | +
O=c1cc(-c2ccccc2)n(-c2ccccc2)cn1 | -5.3 | nt
O=C1N[C@@H](Cc2ccccc2)C(=O)N2[C@@H]1C[C@@H](C(=O)NCc1ccc(F)cc1)[C@H]2c1cccc(OCCO)c1 | -1.1 | nt
COc1ccc(-c2cnc3c(c2)C(=O)N([C@H](C)CO)C[C@H](C)[C@H](CN(C)Cc2ccccn2)O3)cc1 | nt | i
Cc1cccc(OCC(=O)Nc2ccc(Cl)c(-c3nc4ccc(C)cc4o3)c2)c1 | 0.8 | i
COc1ccc(N(CC(=O)Nc2ccc(F)c(F)c2)S(C)(=O)=O)cc1Cl | 1.0 | i
O=C1CC2(CCCC2)CC(=O)N1CCCCN1CCN(c2ncccn2)CC1 | 0.6 | i
CC(C)C#Cc1cnc2c(c1)C(=O)N([C@@H](C)CO)C[C@H](C)[C@@H](CN(C)C(=O)c1cccnc1)O2 | nt | i
Cc1cccnc1NC(=O)C(C)Oc1ccccc1 (stereo unspecified) | 4.3 | i
C[C@@H]1CN([C@H](C)CO)C(=O)c2cc(-c3ccc(C(=O)N(C)C)cc3)cnc2O[C@H]1CN(C)C | nt | +
C[C@@H]1CCCCO[C@H](CN(C)S(=O)(=O)c2cn(C)cn2)[C@H](C)CN([C@H](C)CO)C(=O)c2cc(NS(C)(=O)=O)ccc2O1 | nt | +
O=C(/C=C/c1ccc(O)cc1)NCCc1ccc(O)cc1 | 2.7 | nt
Cc1cc(O)cc2oc3cc(O)cc(O)c3c(=O)c12 | 16.3 | nt
N#Cc1ccccc1NC(=O)CCSc1nc(-c2ccccc2)c2cc(Cl)ccc2n1 | -0.9 | i
CC(=O)c1c(C)n(-c2ccc(C)cc2)c2ccc(OC(=O)CN3C(=O)c4ccccc4C3=O)cc12 | -0.8 | i
CCCN(C)C[C@H]1Oc2ncc(-c3cccc(C(=O)N(C)C)c3)cc2C(=O)N([C@H](C)CO)C[C@H]1C | nt | i
CCN1C(=O)c2cccc3c(S(=O)(=O)N4CCCC4C(=O)O)ccc1c23 (stereo unspecified) | 0.2 | +
O=S(=O)(NCCNC/C=C/c1ccc(Br)cc1)c1cccc2cnccc12 | 78.8* | nt
Cc1ccc(NC(=O)CSc2nnnn2-c2ccc(Cl)c(C(=O)O)c2)cc1C | -2.2 | +
O=C1c2ccccc2C(=O)N1[C@@H]1CCCN(Cc2cccc(OCCO)c2)C1 | -2.3 | nt
COc1ccc(NC(=O)Nc2cccc3c2O[C@@H](CN(C)S(=O)(=O)c2ccc(Cl)cc2)[C@@H](C)CN([C@@H](C)CO)C3=O)cc1 | nt | i
SMILES | STK33 kin inh | ID4 binder
COc1ccc(C(=O)NCc2n[nH]c(=S)n2C)cc1OC | -1.6 | i
Nc1nc(SCC(=O)c2ccc(Cl)cc2Cl)n[nH]1 | 0.0 | i
c1ccc(-c2oc3ncnc(NCCN4CCOCC4)c3c2-c2ccccc2)cc1 | 2.5 | i
COc1cc(C(=O)Nc2cccc(-c3nc4ncccc4o3)c2)cc(OC)c1OC | 30.4* | i
COc1cccc(S(=O)(=O)N2CCCC2C(=O)O)c1 (stereo unspecified) | -5.3 | i
O=C1O[C@H](c2ccccc2)[C@H](c2ccccc2)N2[C@H]1[C@@H](C(=O)N1CCN(c3ncccn3)CC1)[C@]1(C(=O)Nc3ccc(C#CC4=CCCCC4)cc31)[C@H]2c1ccccc1OCCO | 8.1 | i
COc1ccc2oc3ccccc3c(=O)c2c1 | 60.7* | nt
